# PubChem BioAssay
# Values without a mark were called inactive. The rule behind the calls is not given here.
# Biological target: Pantothenate synthetase (Mycobacterium tuberculosis (strain ATCC 25618 / H37Rv)) (UniProt P9WIL5)
# Assay: Recombinant Mtb pantothenate synthetase (PanC) inhibitors, coupled enzyme, confirmatory (AID 375);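 note: 0% = full reaction with vehicle and 100% = no enzyme background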
# Settings: coupled enzyme assay; at 10 µM, active compounds read high
# Pantothenate synthetase (Mycobacterium tuberculosis (strain ATCC 25618 / H37Rv)), sequence (P9WIL5 whole entry, looked up): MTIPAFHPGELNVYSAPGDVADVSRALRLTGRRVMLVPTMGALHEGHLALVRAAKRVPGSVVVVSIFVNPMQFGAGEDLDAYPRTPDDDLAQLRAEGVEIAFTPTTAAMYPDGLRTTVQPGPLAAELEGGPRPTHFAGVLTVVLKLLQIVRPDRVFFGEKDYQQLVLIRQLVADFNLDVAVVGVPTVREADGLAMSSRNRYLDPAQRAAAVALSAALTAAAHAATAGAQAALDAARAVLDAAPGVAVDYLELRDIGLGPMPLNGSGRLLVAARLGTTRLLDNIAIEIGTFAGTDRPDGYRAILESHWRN
row,SMILES,inhibition
1,CCOc1ccc(CCNc2nc3c(c(=O)n(C)c(=O)n3C)n2CC)cc1OCC,0%
2,O=C(Nc1ccc(F)cc1)N(CCCN1CCOCC1)Cc1cc2cc3c(cc2[nH]c1=O)OCO3,6%
3,COc1ccccc1N1CCN(C(=O)c2ccc3nc(-c4ccco4)c(-c4ccco4)nc3c2)CC1,9%
4,COc1cc(OC)c(C(=O)Nc2ncn[nH]2)cc1OC,0%
5,O=C(CSc1nc(-c2ccccc2)cs1)NCc1ccco1,0%
6,Nc1nc(-c2ccccc2)cc(C(F)(F)F)n1,5%
7,CN=C(C)C1=C(O)C(C(=O)OC)C(C)(C)CC1=O (stereo not given),0%
8,CC(=O)c1ccc(-c2nc3ccccc3n2C)o1,0%
9,O=C(CSc1nnnn1C1CCCC1)N1CCN(C(=O)c2ccco2)CC1,0%
10,Cc1nc2ccccc2c(=O)n1NC(=O)c1c(O)c2c(n(CC(C)C)c1=O)CCCC2,0%
11,CC1CCCCC1NC(=O)COc1ccc(-n2cnnn2)cc1 (stereo not given),0%
12,CCn1c(SCC(=O)N2CCN(c3ccc(Cl)cc3)CC2)nc2ccccc2c1=O,0%
13,Cc1ccc(NC(=O)CCC(=O)OCC(F)(F)C(F)F)cc1,0%
14,N#Cc1cc2ccc(N3CCOCC3)cc2cc1C#N,0%
15,CC(C)Cc1n[nH]c(=O)[nH]1,2%
16,Oc1c(Cl)cc(Cl)cc1Sc1cc(Cl)cc(Cl)c1O,0%
17,CCCCCC#CCC#CCC#CCC#CCCCC(=O)O,0%
18,CCOC(=O)C(NC(=O)C1CCCN1C(=O)OCc1ccccc1)C(=O)OCC (stereo not given),4%
19,Cc1ccccc1Cn1nc(C)c(NC(=O)c2noc3c2CCc2ccccc2-3)c1C,0%
20,Cc1c(C(=O)O)oc2ccc(S(=O)(=O)NCCC3=CCCCC3)cc12,2%

row,SMILES,inhibition
1,Oc1c(Cl)cc(Cl)c2c1NCCC2,1%
2,C[C@@H]1C[C@H]2[C@@H]3C[C@H](F)C4=CC(=O)C=C[C@]4(C)[C@@]3(F)[C@@H](O)C[C@]2(C)[C@@]1(O)C(=O)CO,0%
3,CCn1nnnc1SCC(=O)N1c2ccccc2CCc2ccccc21,1%
4,COc1ccccc1OCC(O)COC(N)=O (stereo not given),6%
5,CC(C)CC(c1nnnn1C(C)(C)C)N1CCN(C2CCCC2)CC1 (stereo not given),0%
6,Cn1c(=O)[nH]c(=O)c2c1nc(N1CCOCC1)n2CC(O)COc1ccc2ccccc2c1 (stereo not given),0%
7,COC(=O)c1c(NC(=O)C2CC=CCC2C(=O)O)sc(C(N)=O)c1C (stereo not given),1%
8,CC(=O)c1cc2c(cc1NC(=O)CN1CCN(C(=O)c3ccco3)CC1)OCO2,4%
9,COc1ccccc1N1CCN(c2nc3ccccc3nc2C(C#N)C(=O)OC(C)C)CC1 (stereo not given),1%
10,COc1cc(C(Nc2ccc3c(c2)OCO3)C(=O)NC2CCCCC2)cc(OC)c1OC (stereo not given),2%
11,COC(=O)C1=C(N)OC2=C(C(=O)CCC2)C1c1cccs1 (stereo not given),0%
12,C=CCSC1=C(C#N)C(c2ccccc2C)CC(=O)N1 (stereo not given),0%
13,COc1ccc(CN(C2CCCC2)S(=O)(=O)c2ccc(-n3cnnn3)cc2)cc1OC,0%
14,CCOC(=O)CS(=O)(=O)c1nc(-c2ccccc2)cc(C(F)(F)F)n1,3%
15,C=CCOc1ccc(/C(CC)=N/O)c(OC)c1,0%
16,Cc1ccc(-c2noc(C3CCCN(C(=O)c4ccc(F)cc4F)C3)n2)cc1 (stereo not given),0%
17,COc1ccccc1N1CCN(CCCNC(=O)Nc2ccccc2)CC1,10%
18,COc1ccc(Br)cc1-c1noc(-c2ccccc2)n1,4%
19,Cc1c(C#N)c2ccccc2n1CC(=O)N1CCc2ccccc2C1,0%
20,Cn1c(=O)c2c(nc(CN3CCN(Cc4ccccc4)CC3)n2Cc2cccc(Cl)c2)n(C)c1=O,0%
